GRK2 inh = blocks RNA aptamer binding to human GRK2. bead flow cytometry, FAM-aptamer displacement from GRK2. inhibition of aptamer binding, % at 10 µM. hit rate 0.59% among 330,000. AID 488847;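 active = inhibition of aptamer binding above 40%, roughly 3 SD of noise, on plates passing a quality check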;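 note: median bead fluorescence of bound FAM aptamer so fluorescent compounds give negative values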
VLA-4 inh = inhibition in a human VLA-4 binding assay. P13612. VLA-4 expressing cells, ligand binding flow cytometry. inhibition, % (about 7 µM as worked out from the volumes in the protocol). hit rate 0.2% among 330,000. AID 2557; in the data active = inhibition above about 50%
NTR1 agonist = agonists of human neurotensin receptor NTR1 | activation, % at 20 µM | hit rate 0.17% among 330,000 | NTR1-U2OS beta-arrestin-GFP spot imaging, agonist mode | P30989;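 active = activation at or above 40% of the spot to cytoplasm intensity ratio, with at least 20 cells analyzed; inconclusive = wells under 20 cells, flagged as cytotoxic or low count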
Beta2AR agonist = agonists of human beta-2 adrenergic receptor inducing internalization; P07550; Am2.2-beta2AR cells, FAP receptor internalization, flow cytometry; response, % (test concentration not listed); hit rate 0.43% among 340,000;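 active = response above a set limit, near 3 SD of response in nonfluorescent compounds, cut at about 42% in these data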
Target sequence (P07550 whole entry, looked up): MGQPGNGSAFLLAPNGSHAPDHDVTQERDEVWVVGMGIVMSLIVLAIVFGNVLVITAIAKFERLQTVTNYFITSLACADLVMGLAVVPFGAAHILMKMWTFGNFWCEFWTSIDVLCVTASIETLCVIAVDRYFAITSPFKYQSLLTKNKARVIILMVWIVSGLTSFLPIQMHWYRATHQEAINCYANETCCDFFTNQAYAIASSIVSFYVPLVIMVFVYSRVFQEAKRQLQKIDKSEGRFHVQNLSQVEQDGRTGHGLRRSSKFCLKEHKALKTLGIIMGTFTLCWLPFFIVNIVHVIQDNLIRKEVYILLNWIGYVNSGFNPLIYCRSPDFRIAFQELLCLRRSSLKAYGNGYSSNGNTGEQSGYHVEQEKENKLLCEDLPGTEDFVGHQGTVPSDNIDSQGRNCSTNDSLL
A1 inh = inhibitors of the anti-apoptotic protein A1, read as caspase activation. MEF A1-2A-BIM cells, Caspase-Glo 3/7 luminescence, 3 h; percent of clofoctol response, vehicle zero. caspase activation, % (test concentration not listed). hit rate 0.066% among 330,000;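 active = over half of replicate activation scores above 10%, or exactly half above 10 with the replicate mean above 10; inconclusive = replicate mean below 10 yet half the replicates above 10; inactive = over half of replicates below 10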
Large screens that a line does not name were inactive. Compounds with a hit are over-represented: about 1.3% of the library has one in this group of screens.

CC(C)N1CCc2c(sc(N)c2C#N)C1	none
CCN(CCO)c1ncnc2onc(-c3ccc(F)cc3)c12	none
O=Cc1ccc2noc(-c3ccc(F)cc3)c2c1	Beta2AR agonist 46.1
CCC(C)SCC(=O)Nc1ccc(S(=O)(=O)N2CCOCC2)cc1OC (stereo unspecified)	none
Cc1ccc(-n2c(Cl)c(Cl)nc(Cl)c2=O)cc1	Beta2AR agonist 50.3 (no result: NTR1 agonist)
Cc1ccc(NC2=C/C(=N/S(=O)(=O)c3cccs3)c3ccccc3C2=O)cc1	Beta2AR agonist 43
CCC1=NNc2cccc3c(OC)ccc1c23	GRK2 inh 81.0 (no result: Beta2AR agonist)
Cc1ccc(OCC(=O)c2cc(C)c(C)cc2C)c([N+](=O)[O-])n1	none
COc1ccc(C(=O)/C=C/C(=O)N(CC(=O)NC2CCCCC2)CC2CCCO2)c(O)c1 (stereo unspecified)	Beta2AR agonist 112.2
Cc1ccc(NC(=O)CSc2nnc(NC(=O)c3ccco3)s2)cc1	none
O=C(OC1CCOC1=O)C1CCN(S(=O)(=O)c2ccc(Cl)c(C(F)(F)F)c2)CC1 (stereo unspecified)	none
CCn1c(SCC(=O)Nc2ccc(N3CCOCC3)cc2)nnc1C1CC1	none
O=C(CSc1nc2ccccc2c(=O)n1-c1ccc(F)cc1)Nc1cc(S(=O)(=O)N2CCOCC2)ccc1Cl	GRK2 inh 53
O=C(OCn1ncc(Br)c(Br)c1=O)c1ccccc1Cl	Beta2AR agonist 49
O=C(OCn1ncc(Br)c(Br)c1=O)c1ccc(F)cc1	Beta2AR agonist 78
CCN1CCc2c(sc(N)c2C#N)C1	GRK2 inh 63
Cc1cc(/C=C\c2ccc3cc(N(C)C)ccc3[n+]2C)c(C)n1-c1ccccc1	GRK2 inh 71.0 (no result: VLA-4 inh, Beta2AR agonist)
Cc1noc(NS(=O)(=O)c2ccc(NC(=O)CC34CC5CC(CC(Br)(C5)C3)C4)cc2)c1C	none
O=C1C(Nc2ccccc2)=C/C(=N/S(=O)(=O)c2cccs2)c2ccccc21	Beta2AR agonist 49 (no result: NTR1 agonist)
Cn1c(N2CCN(C(=O)NCc3ccccc3)CC2)nc2ccccc21	none
Cc1noc(C)c1COc1ccc(C(=O)NNC(=O)c2ccccc2O)cc1	none
CCN(CC)S(=O)(=O)c1ccc(O)c(C(=O)OCC(=O)NC23CC4CC(CC(C4)C2)C3)c1	none
COc1cccc(C(=O)N/N=c2\sc3ccccc3n2C)c1	none
CCS(=O)(=O)C1=NN2C(=N)/C(=C\c3ccc(OCCOc4cccc(OC)c4)c(OC)c3)C(=O)N=C2S1	none (no result: NTR1 agonist)
Cc1cccnc1NC(=O)CCNC(=O)c1ccc(Cl)cc1	none
CCOc1ccc2c(ccc(/C=C/c3cc(C)c4cccnc4c3O)[n+]2C)c1	Beta2AR agonist 105.7 (no result: GRK2 inh, VLA-4 inh, NTR1 agonist, A1 inh)
Cc1cccc(N2CCN(C(=O)c3ccccc3SCC(=O)N3CCCC3)CC2)c1C	none
C=C(C)C(=O)Nc1cccc(C2=NOC3(C2)C[C@H](C(N)=O)N(C(=O)c2ccccc2C(=O)c2ccccc2)C3)c1 (stereo partly specified)	GRK2 inh 91
O=C(/C=C/c1cc[n+](CC(=O)c2ccc3cccc4c3c2CC4)cc1)c1ccc2cccc3c2c1CC3	GRK2 inh 94.0, Beta2AR agonist 73.8
O=C(O)CCN1C(=O)/C(=C\c2ccc(-c3nc4ccccc4s3)o2)SC1=S	Beta2AR agonist 55.3
O=C(N/N=C/c1cc2c(cc1Br)OCO2)c1c[nH]c2ccccc12	VLA-4 inh 50.3
CC(C)(C)OC(=O)N1CCC(c2c(C(=O)O)cnn2-c2ccc(Cl)cc2)CC1	none
C#CCOCCOCCOCCNc1nc(N2CCN(C(=O)CCCCCCCCCCNC(=O)[C@H](CO)n3cc(CCCSC)nn3)CC2)nc(N2CCN(C(=O)CCCCCCCCCCNC(=O)[C@H](CCCN=C(N)N)n3cc(C[C@@H](C)CC)nn3)CC2)n1	Beta2AR agonist 89
Cc1ccc(Sc2ccc(/C=N/O)cc2[N+](=O)[O-])cc1	Beta2AR agonist 58
CCSc1cnn(-c2ccccc2)c(=O)c1Cl	none
Cc1ccnc(Nc2nc(-c3ccc(O)cc3O)cs2)c1	none
N#Cc1c(SCC(=O)Nc2nncs2)sc2c(O)cc(=O)[nH]c12	GRK2 inh 41
CS(=O)(=O)Nc1ccc(C2=NN(C(=O)c3cccc(F)c3)C(c3cccs3)C2)cc1 (stereo unspecified)	A1 inh 5.4
COC(=O)CCNC(=O)Cc1ccc(S(=O)(=O)N2CCCCC2)s1	none (no result: GRK2 inh, VLA-4 inh, A1 inh)
CCOc1ccccc1/C=C/C(=O)N1CCN(C(=O)c2ccco2)CC1	Beta2AR agonist 84
COc1ccc(CNC(=S)Nc2cccc(F)c2)cc1	none
CN(C)/C=C/C(=O)c1ccc(F)cc1F	none
C[C@H](CO)N1C[C@H](C)[C@@H](CN(C)Cc2ccc(Cl)c(Cl)c2)Oc2c(NC(=O)Cc3ccccc3)cccc2C1=O	none
COC(=O)[C@]1(Cc2ccccc2)N[C@H](CN(C)C(=O)Nc2ccc(OC)cc2)[C@@H]2C(=O)N(C)C(=O)[C@@H]21	none (no result: A1 inh)
CC(=O)Oc1ccc(N2C(=O)C3C4C=CC(CO)(O4)C3C2=O)cc1 (stereo unspecified)	none
C=CCn1c(=O)c2ccccc2n2c(SCC(=O)NCC)nnc12	none
O=C(NCC(O)c1ccccc1)c1ccccc1 (stereo unspecified)	none
CCOc1ccccc1N1C(=O)CN(Cc2ccc(OC)c(OC)c2)C1=S	none
COc1cc(/C=C(\C#N)c2ccccn2)ccc1OCC(=O)Nc1cccc(C(F)(F)F)c1	Beta2AR agonist 76.2
O=c1[nH]c(=S)c2[nH]c(=S)n(-c3ccccc3)c2[nH]1	none (no result: GRK2 inh, VLA-4 inh, NTR1 agonist, A1 inh)
Cc1ccc(NC(=O)OCc2cccs2)cc1	VLA-4 inh 56.7 (no result: Beta2AR agonist)
Nc1c(N2CCOCC2)cc(Cl)c2nonc12	Beta2AR agonist 46
C=C1C(=O)c2sccc2C(c2ccc(OC)c(OC)c2)C1COC(C)=O (stereo unspecified)	Beta2AR agonist 102.3 (no result: GRK2 inh, VLA-4 inh, NTR1 agonist, A1 inh)
O=C1c2cc([N+](=O)[O-])ccc2-c2cc(Br)c(N=C(NO)C(F)(F)F)cc21	none (no result: GRK2 inh, VLA-4 inh, NTR1 agonist, A1 inh)
CSC1=NSC2=NC(=O)/C(=C\c3ccc(OC(=O)c4ccco4)cc3)C(=N)N12	Beta2AR agonist 43
Cc1ccc(S(=O)(=O)/N=C2\C=C(Nc3ccc(O)cc3)C(=O)c3ccccc32)cc1	Beta2AR agonist 74
CC(=O)Nc1ccc(NC(=O)c2ccccc2-n2cnnn2)cc1	none (no result: GRK2 inh, VLA-4 inh, A1 inh)
Cc1ccc2cc(CCNS(=O)(=O)c3ccc(Br)cc3)c(=O)[nH]c2c1C	Beta2AR agonist 55
Cn1c(=N)n(CC(O)c2ccco2)c2ccccc21 (stereo unspecified)	none
O=C(NCc1ccc2c(c1)OCO2)C1CCN(c2ncccn2)CC1	A1 inh 5.2

Compound activity as filed in PubChem BioAssay.
